Consider 20 molecules from PubChem BioAssay (NCATS).

Results filed as inconclusive are left out. A call without a number means that no potency is given here. Active and inactive are the calls of the source. Calls follow the shape of the dose curve; as a rule, active = well fitted curve in the direction sought with a large enough effect; inconclusive = small, poorly fitted or top-dose-only effect, or another doubt; inactive = no such curve, though single readings can be large; an effect the other way counts as inactive or inconclusive.

Cytochrome P450 2C19 (Homo sapiens), sequence (P33261 whole entry, looked up): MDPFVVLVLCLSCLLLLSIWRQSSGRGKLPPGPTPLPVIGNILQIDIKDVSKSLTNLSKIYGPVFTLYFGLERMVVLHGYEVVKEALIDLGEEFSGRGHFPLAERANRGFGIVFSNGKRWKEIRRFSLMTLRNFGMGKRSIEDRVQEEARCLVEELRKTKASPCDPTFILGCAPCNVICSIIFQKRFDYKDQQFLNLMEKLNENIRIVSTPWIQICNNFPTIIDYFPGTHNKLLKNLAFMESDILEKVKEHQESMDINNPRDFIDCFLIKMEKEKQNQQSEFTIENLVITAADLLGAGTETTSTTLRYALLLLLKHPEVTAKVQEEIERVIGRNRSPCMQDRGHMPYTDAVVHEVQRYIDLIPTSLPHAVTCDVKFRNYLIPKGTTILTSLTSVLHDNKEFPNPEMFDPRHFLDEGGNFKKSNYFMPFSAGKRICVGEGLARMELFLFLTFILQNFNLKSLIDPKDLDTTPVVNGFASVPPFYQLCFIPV
Guanine nucleotide-binding protein G(i) subunit alpha-1 (Homo sapiens), sequence (P63096 whole entry, looked up): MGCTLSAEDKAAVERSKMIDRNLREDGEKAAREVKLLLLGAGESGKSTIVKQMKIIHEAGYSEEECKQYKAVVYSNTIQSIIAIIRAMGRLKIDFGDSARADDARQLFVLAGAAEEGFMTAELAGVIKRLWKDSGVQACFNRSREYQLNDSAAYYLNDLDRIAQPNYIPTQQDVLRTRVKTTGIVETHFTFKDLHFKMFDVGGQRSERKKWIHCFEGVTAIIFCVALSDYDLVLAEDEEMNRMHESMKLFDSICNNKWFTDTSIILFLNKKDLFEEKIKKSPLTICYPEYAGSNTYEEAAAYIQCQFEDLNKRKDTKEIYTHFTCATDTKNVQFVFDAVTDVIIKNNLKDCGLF
Cytochrome P450 3A4 (Homo sapiens), sequence (P08684 whole entry, looked up): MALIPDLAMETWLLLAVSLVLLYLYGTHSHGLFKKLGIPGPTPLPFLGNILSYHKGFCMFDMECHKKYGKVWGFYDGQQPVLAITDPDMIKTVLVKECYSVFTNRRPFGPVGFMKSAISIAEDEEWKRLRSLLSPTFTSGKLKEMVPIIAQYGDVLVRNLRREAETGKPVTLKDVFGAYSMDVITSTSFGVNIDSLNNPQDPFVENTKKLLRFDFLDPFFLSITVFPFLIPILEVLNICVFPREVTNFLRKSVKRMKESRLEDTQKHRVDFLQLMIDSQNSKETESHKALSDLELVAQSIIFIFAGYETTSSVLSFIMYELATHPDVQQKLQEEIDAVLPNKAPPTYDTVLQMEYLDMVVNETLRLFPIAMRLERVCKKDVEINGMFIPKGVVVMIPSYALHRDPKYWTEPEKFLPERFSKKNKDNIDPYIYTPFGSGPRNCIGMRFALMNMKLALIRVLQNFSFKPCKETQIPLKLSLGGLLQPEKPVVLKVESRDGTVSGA
Cytochrome P450 2C9 (Homo sapiens), sequence (P11712 whole entry, looked up): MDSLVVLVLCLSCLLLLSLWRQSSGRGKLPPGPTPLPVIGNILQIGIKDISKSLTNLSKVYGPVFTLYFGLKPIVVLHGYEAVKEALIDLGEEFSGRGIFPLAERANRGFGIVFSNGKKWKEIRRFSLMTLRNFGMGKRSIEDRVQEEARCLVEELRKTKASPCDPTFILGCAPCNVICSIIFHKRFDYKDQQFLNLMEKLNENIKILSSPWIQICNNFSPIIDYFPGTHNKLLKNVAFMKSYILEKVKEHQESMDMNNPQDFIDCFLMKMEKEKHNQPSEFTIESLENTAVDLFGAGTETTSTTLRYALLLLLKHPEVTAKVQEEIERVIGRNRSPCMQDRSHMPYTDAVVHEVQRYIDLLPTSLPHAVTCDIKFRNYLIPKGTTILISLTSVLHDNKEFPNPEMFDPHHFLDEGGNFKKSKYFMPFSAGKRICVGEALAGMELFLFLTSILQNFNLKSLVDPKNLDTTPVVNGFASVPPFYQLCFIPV

System in one test: not listed separately
The test can be described thus: Cellular Toxicity (caspase-3) N2a (AID 665).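 Also: compound exposure lasted 16 h at 37 °C before readout.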 The following applies: N2a cells, luminescence, normalized: DMSO 0%, 10 µM staurosporine 100%; series mostly up to 92.2 µM. Summed up: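 Caspase-3/7 activation, measured as increased luminescence from aminoluciferin release, is quantified in mouse N2a cells exposed to compounds for 16 h. Values are normalized to DMSO and 10 uM staurosporine, with AC50 derived by Hill modelling.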
Regarding `CCCCCCCC(=O)O`, the molecule was classed as inactive.

Turning to `CC1=C(/C=C/C(C)=C/C=C/C(C)=C/CO)C(C)(C)CCC1`, the outcome was inactive.

Take `CC(O)CO` (configuration not stated): the call was inactive.

On to `CCCCC/C=C\C/C=C\CCCCCCCC(=O)O`, for which the molecule was called inactive.

Turning to `CC(C)(C)NC(=O)[C@@H]1C[C@@H]2CCCC[C@@H]2CN1C[C@@H](O)[C@H](Cc1ccccc1)NC(=O)[C@H](CC(N)=O)NC(=O)c1ccc2ccccc2n1`, the outcome was inactive.

For the molecule `O=C(O)CCC(=O)C(=O)O`, the result was inactive.

`O=CCCCC=O`: the molecule was called inactive.

With `O=S(=O)(O)O`, the outcome was inactive.

Turning to `Cc1ccccc1`, the result was inactive.

Take `IC(I)I`: the molecule was classed as inactive.

With `CC1=C2[C@@H]([C@H](C)CC[C@H]2/C=C(\C)C(=O)O)[C@H](O)C1`, the outcome was inactive.

On to `Nc1ccn([C@H]2CS[C@@H](CO)O2)c(=O)n1`, for which the result was inactive.

Consider `CCOc1ccc2c(c1)C(C)=CC(C)(C)N2`, for which the molecule was called inactive.

Turning to `CC(C)=O`, the molecule was called inactive.

For the molecule `CCOC(C)=O`, the molecule was classed as inactive.

For the molecule `CCCCCCCC/C=C\CCCCCCCC(=O)O`, the outcome was inactive.

System in a further test: not listed separately
Nature of the test: Cellular Toxicity (caspase-3) NIH 3T3 (AID 666).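 Also: caspase signal read after 16 h compound exposure.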 The following applies: NIH 3T3 caspase-3 activation, apoptosis/toxicity, 0% DMSO, 100% is 100 µM tamoxifen; series mostly up to 92.2 µM. Summed up:
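Cells were plated at 1000 per well and incubated 5 hr at 37°C, then compound was added for 16 hr. Caspase-Glo 3/7 reagent followed for 20 min at room temperature before luminescence was read.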
Regarding `CCCCCCCC(=O)O`, the molecule was called inactive.

With `CC1=C(/C=C/C(C)=C/C=C/C(C)=C/CO)C(C)(C)CCC1`, the molecule was called inactive.

As to `CC(O)CO` (configuration not stated), the molecule was called inactive.

Take `CCCCC/C=C\C/C=C\CCCCCCCC(=O)O`: the molecule was called inactive.

With `CC(C)(C)NC(=O)[C@@H]1C[C@@H]2CCCC[C@@H]2CN1C[C@@H](O)[C@H](Cc1ccccc1)NC(=O)[C@H](CC(N)=O)NC(=O)c1ccc2ccccc2n1`, the result was inactive.

Consider `O=C(O)CCC(=O)C(=O)O`, for which the molecule was called inactive.

For `O=CCCCC=O`, the result was inactive.

Regarding `O=S(=O)(O)O`, the result was inactive.

Regarding `Cc1ccccc1`, the result was inactive.

On to `IC(I)I`, for which the molecule was classed as inactive.

As for `CC1=C2[C@@H]([C@H](C)CC[C@H]2/C=C(\C)C(=O)O)[C@H](O)C1`, the outcome was inactive.

With `Nc1ccn([C@H]2CS[C@@H](CO)O2)c(=O)n1`, the result was inactive.

As for `CCOc1ccc2c(c1)C(C)=CC(C)(C)N2`, the molecule was called inactive.

As to `CC(C)=O`, the molecule was classed as inactive.

With `CCOC(C)=O`, the molecule was called inactive.

Regarding `CCCCCCCC/C=C\CCCCCCCC(=O)O`, the outcome was inactive.

System in the next test: not listed separately
Nature of the test: Cellular Toxicity (caspase-3) Renal Proximal Tubule (AID 667).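 Also: cells exposed to compound for 16 hours at 37 °C before detection.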 The following applies: renal proximal tubule cells, primary cells freshly taken from rat, solvent-only wells 0%, staurosporine 100%; series mostly up to 91.7 µM. Summed up:
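In qHTS format, rat primary proximal tubule cells seeded at 1000 per well are exposed to compounds for 16 hours at 37 °C. An increase in Caspase-Glo 3/7 luminescence indicates caspase activation.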
`CCCCCCCC(=O)O`: the molecule was called inactive.

With `CC1=C(/C=C/C(C)=C/C=C/C(C)=C/CO)C(C)(C)CCC1`, the molecule was classed as inactive.

`CC(O)CO` (configuration not stated): the molecule was called inactive.

Consider `CCCCC/C=C\C/C=C\CCCCCCCC(=O)O`, for which the molecule was called inactive.

For the molecule `CC(C)(C)NC(=O)[C@@H]1C[C@@H]2CCCC[C@@H]2CN1C[C@@H](O)[C@H](Cc1ccccc1)NC(=O)[C@H](CC(N)=O)NC(=O)c1ccc2ccccc2n1`, the outcome was inactive.

Take `O=C(O)CCC(=O)C(=O)O`: the result was inactive.

As to `O=CCCCC=O`, the molecule was classed as inactive.

With `O=S(=O)(O)O`, the outcome was inactive.

Regarding `Cc1ccccc1`, the result was inactive.

On to `IC(I)I`, for which the molecule was called inactive.

Take `CC1=C2[C@@H]([C@H](C)CC[C@H]2/C=C(\C)C(=O)O)[C@H](O)C1`: the outcome was inactive.

With `Nc1ccn([C@H]2CS[C@@H](CO)O2)c(=O)n1`, the molecule was called inactive.

For `CCOc1ccc2c(c1)C(C)=CC(C)(C)N2`, the call was inactive.

With `CC(C)=O`, the molecule was classed as inactive.

With `CCOC(C)=O`, the call was inactive.

For the molecule `CCCCCCCC/C=C\CCCCCCCC(=O)O`, the molecule was classed as inactive.

The next test concerns the target Guanine nucleotide-binding protein G(i) subunit alpha-1 (Homo sapiens) (UniProt P63096). Nature of the test: qHTS Assay for Inhibitors of RGS12 GoLoco Motif Activity (Green Fluorophore) (AID 879).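 Also: negative values mean loss of peptide binding seen as reduced polarization.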 The following applies: Galphai1/FITC-RGS12 GoLoco peptide, fluorescence polarization; series mostly up to 57.1 µM. An excerpt:
Assay Overview: NIH Molecular Libraries Screening Centers Network [MLSCN] NIH Chemical Genomics Center [NCGC] MLSCN Grant: NS053754-01 Assay Provider: Siderovski, David P, University of North Carolina at Chapel Hill G-protein-coupled receptors (GPCRs) are major targets for drug discovery. The regulator of G-protein signaling (RGS)-protein family has important roles in GPCR signal transduction. RGS proteins contain a conserved RGS-box, which is often accompanied by other signaling regulatory elements. RGS proteins accelerate the deactivation of G proteins to reduce GPCR signaling; however, some also have an effector function and transmit signals. Combining GPCR agonists with RGS inhibitors should potentiate responses, and could markedly increase the agonist's regional specificity. The diversity of RGS proteins with highly localized and dynamically regulated distributions in brain makes them attractive targets for pharmacotherapy of central nervous system disorders. […] A complex of Gai1 and fluorescently labeled G-alpha-binding peptide (the "GoLoco motif") derived from RGS12 is incubated with library members. Inhibitors of the binding are detected by a decrease in the fluorescence polarization (FP) of the fluorophore. Protein was supplied by Prof. David Siderovski, University of North Carolina at Chapel Hill.
Assay Protocol: Reagents/Controls: Assay Buffer: 10 mM Tris-HCl, 150 mM NaCl, 0.1 mM GDP (prepared fresh), and 0.05% NP40 at pH 7.5. […] 10 nM FITC labeled peptide/50 nM protein in columns 1, 2, 5 - 48. […] The plates were incubated for 10 min at room temperature, and then read on ViewLux (Perkin-Elmer) High-throughput CCD imager using FITC polarization filter sets for the fluorescein-labeled decapeptide probe.During dispense, reagent bottles were kept submerged into 4 deg C water bath and all liquid lines were covered with aluminum foil to minimize probe and protein degradation. […]
In general terms: qHTS replaces the single test concentration by a dilution series.
For `COc1ccc(CCNC[C@H](O)c2ccc(O)cc2)cc1OC`, the molecule was classed as inactive.

Turning to `CN=C(NC#N)Nc1ccc(C2=NNC(=O)C[C@@H]2C)cc1`, the result was inactive.

Regarding `CC[N+](C)(C)Cc1ccccc1Br`, the call was inactive.

A further test concerns the target Cytochrome P450 2C9 (Homo sapiens) (UniProt P11712). The test can be described thus: qHTS Assay for Inhibitors and Substrates of Cytochrome P450 2C9 (AID 883). Also: nearly all actives have a fitted effect of over 60% in size. The following applies: recombinant CYP2C9, luciferin-H luminescence, 60 min; series mostly up to 25.6 µM. Summed up:
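Turnover of Luciferin-H (100uM, KM) by 10nM human CYP2C9 was measured over 60 min at 37C with NADPH regeneration; inhibitors and some substrates reduce luminescence. Data normalized to sulphaphenazole 57uM.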
For `O=C(O)CCC(=O)C(=O)O`, the result was inactive.

Regarding `CCN(CC)Cc1cc(Nc2ccnc3cc(Cl)ccc23)ccc1O`, the outcome was inactive.

Turning to `CN=C(NC#N)Nc1ccc(C2=NNC(=O)C[C@@H]2C)cc1`, the result was inactive.

The target of another test is Cytochrome P450 3A4 (Homo sapiens) (UniProt P08684). Nature of the test: qHTS Assay for Inhibitors and Substrates of Cytochrome P450 3A4 (AID 884). Also: nearly all actives have a fitted effect of over 50% in size. The following applies: recombinant CYP3A4, Luciferin-PPXE luminescence; series mostly up to 57.1 µM. Put shortly:
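Luminescent readout of luciferin produced by CYP3A4 (20 nM) dealkylation of Luciferin-PPXE, 25 uM (its KM). NADPH-driven reaction ran 60 min at RT after 10 min compound preincubation; data scaled to 57 uM ketoconazole as 100% inhibition.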
Consider `CCCCCCCC(=O)O`, for which the Potency result was “inactive”.

Turning to `CC(O)CO` (configuration not stated), the Potency entry is “inactive”.

Turning to `O=CCCCC=O`, the Potency entry was “inactive”.

On to `O=S(=O)(O)O`, for which the Potency entry is “inactive”.

With `Cc1ccccc1`, the Potency result is “inactive”.

For the molecule `IC(I)I`, the Potency entry was “inactive”.

Take `CCN(CC)Cc1cc(Nc2ccnc3cc(Cl)ccc23)ccc1O`: the Potency entry is “inactive”.

In the case of `CC1=C2[C@@H]([C@H](C)CC[C@H]2/C=C(\C)C(=O)O)[C@H](O)C1`, the Potency entry is “inactive”.

For the molecule `Nc1ccn([C@H]2CS[C@@H](CO)O2)c(=O)n1`, the Potency result was “inactive”.

In the case of `CCOC(C)=O`, the Potency entry was “inactive”.

On to `CCCCCCCC/C=C\CCCCCCCC(=O)O`, for which the Potency entry was “inactive”.

For a further test the target is unchanged. The test can be described thus: qHTS Assay for Activators of Cytochrome P450 3A4 (AID 885). Also: nearly all actives have a fitted effect of over 65% in size. The following applies: recombinant CYP3A4, Luciferin-PPXE luminescence, 60 min; series mostly up to 57.1 µM. Put shortly: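 Activators are scored by enhanced luminescence from CYP3A4 conversion of luciferin-PPXE (25uM, equal to KM) to luciferin, after 60 min at RT with an NADPH-regenerating system.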
In the case of `CC1=C(/C=C/C(C)=C/C=C/C(C)=C/CO)C(C)(C)CCC1`, the outcome was inactive.

As to `COc1ccc(CCNC[C@H](O)c2ccc(O)cc2)cc1OC`, the result was inactive.

For the molecule `CCCCC/C=C\C/C=C\CCCCCCCC(=O)O`, the result was inactive.

With `CCOc1ccc2c(c1)C(C)=CC(C)(C)N2`, the outcome was inactive.

For a further test, the target named is Cytochrome P450 2C19 (Homo sapiens) (UniProt P33261). Nature of the test: qHTS Assay for Inhibitors and Substrates of Cytochrome P450 2C19 (AID 899). Also: nearly all actives have a fitted effect of over 60% in size. The following applies: recombinant CYP2C19, luciferin-H EGE luminescence; series mostly up to 25.6 µM. Put shortly:
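Reactions contain 5nM enzyme, 10uM Luciferin-H EGE (KM) and 50mM KPO4; compound preincubates 10 min at 37C, NADPH regeneration starts turnover for 60 min. Luminescence after detection reagent gives activity.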
For `O=C(O)CCC(=O)C(=O)O`, the outcome was inactive.

Regarding `CCN(CC)Cc1cc(Nc2ccnc3cc(Cl)ccc23)ccc1O`, the outcome was inactive.

Consider `CN=C(NC#N)Nc1ccc(C2=NNC(=O)C[C@@H]2C)cc1`, for which the outcome was inactive.
